A selection: hits, their analogues and other compounds. The true share with any hit is near 11%.
HP1b chromo inh = blocks HP1-beta chromodomain binding to methylated histone tails; hit rate 0.56% among 390,000; AID 540317; P83916; Potency, µM (top dose mostly 114 µM), for inactives: top-dose activity change, negative = inhibition, hits mostly inhibitors; AlphaScreen HP1-beta / biotin-H3K9me3 peptide binding; further: nearly all actives have a fitted effect of over 70% in size
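AlphaScreen: HP1-beta (50 nM) preformed 30 min with biotin-H3(1-18)K9me3 peptide (50 nM) in PBS pH 7.4, 0.01% Tween-20. Compound added for 30 min at RT, then streptavidin donor/nickel chelate acceptor beads (10 ug/mL) for 30 min.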
JMJD2A Tudor = inhibitors of human JMJD2A Tudor domain | O75164 | hit rate 4.4% among 390,000 | AlphaScreen JMJD2A-Tudor / H3K4me3 peptide binding | AID 504339 | Potency, µM (highest dose often 114 µM), for the others: at the highest dose activity change, negative = inhibition, actives largely listed as inhibitors; further: on the % scale 0 is the no-effect control and ±100 the full control effect; nearly all actives have a fitted effect of over 50% in size
L3MBTL1 inh = blocks human L3MBTL1. Q9Y468. AlphaScreen L3MBTL1–H3K9me1 peptide binding. Potency, µM (highest dose often 57.1 µM), without a hit: top-dose activity, negative = inhibition, hits mostly inhibitors. hit rate 0.66% among 230,000; further: on the % scale 0 is the no-effect control and ±100 the full control effect; nearly all actives have a fitted effect of over 60% in size
Target sequence (Q9Y468 whole entry, looked up): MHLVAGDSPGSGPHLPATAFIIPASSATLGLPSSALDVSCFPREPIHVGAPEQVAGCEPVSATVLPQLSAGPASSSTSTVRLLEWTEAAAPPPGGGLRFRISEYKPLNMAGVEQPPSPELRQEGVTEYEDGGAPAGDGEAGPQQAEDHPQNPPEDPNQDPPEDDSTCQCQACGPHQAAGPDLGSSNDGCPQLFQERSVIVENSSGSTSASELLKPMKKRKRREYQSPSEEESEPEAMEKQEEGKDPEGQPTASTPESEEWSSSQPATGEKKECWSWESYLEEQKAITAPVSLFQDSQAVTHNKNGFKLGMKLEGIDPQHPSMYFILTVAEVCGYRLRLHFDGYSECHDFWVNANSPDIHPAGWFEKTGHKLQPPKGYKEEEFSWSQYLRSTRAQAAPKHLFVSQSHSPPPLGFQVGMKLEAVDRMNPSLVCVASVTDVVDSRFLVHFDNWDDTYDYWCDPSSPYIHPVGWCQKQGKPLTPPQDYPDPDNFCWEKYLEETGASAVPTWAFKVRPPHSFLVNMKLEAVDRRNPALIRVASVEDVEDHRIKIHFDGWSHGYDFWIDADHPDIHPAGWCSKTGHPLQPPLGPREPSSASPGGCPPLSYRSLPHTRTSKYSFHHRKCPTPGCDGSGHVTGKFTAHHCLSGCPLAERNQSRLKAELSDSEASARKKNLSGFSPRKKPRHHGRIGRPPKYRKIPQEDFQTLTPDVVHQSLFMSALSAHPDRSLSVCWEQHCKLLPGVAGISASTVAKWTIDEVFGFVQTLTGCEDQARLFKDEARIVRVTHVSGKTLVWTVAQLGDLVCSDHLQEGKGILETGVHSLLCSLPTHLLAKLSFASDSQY
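L3MBTL1 50 nM + b-AHA-H3(1-15)K9me1 75 nM, 30 min RT; compound added, 30 min RT; streptavidin donor/Ni-chelate acceptor beads 10 ug/mL each final, 30 min RT dark; AlphaScreen read.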
G9a inh = G9a (human) methyltransferase inhibition; Q96KQ7; G9a H3K9 monomethylation, AlphaScreen, 2 h; Potency, µM (doses to about 102 µM), for inactives: top-dose activity, negative = inhibition, usual class: inhibitors; hit rate 8.8% among 350,000; AID 504332; further: on the % scale 0 is the no-effect control and ±100 the full control effect; nearly all actives have a fitted effect of over 75% in size
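Readings reflect AlphaScreen signal from monomethyl-H3K9 antibody detection. HMT at 20 nM; substrate b-H3K9 500 nM; cofactor SAM 20 uM; 2 h RT reaction; compounds tested as titrations in qHTS with 15 min preincubation.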
BAZ2B block = blocks human BAZ2B; AlphaScreen BAZ2B-H3K14Ac peptide displacement; hit rate 4.4% among 360,000; Potency, µM (titrated, usually from 114 µM), for the others: top-dose activity change, negative = inhibition, hits mostly inhibitors; AID 504333; Q9UIF8; further: on the % scale 0 is the no-effect control and ±100 the full control effect; nearly all actives have a fitted effect of over 60% in size
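AlphaScreen displacement: compounds (up to 110uM) incubated 30 min at room temperature with a preformed 50 nM BAZ2B/50 nM biotinylated H3K14Ac peptide complex in PBS pH 7.4 with Tween-20. Donor and acceptor beads at 10 ug/mL final added, 20 min light-protected before reading.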
* marks the source's active call; other numbers are inactive results; ? = inconclusive; . = no result given; [ ] = another dose, or the depositor's remark. The call rests on the fitted dose curve; in most records, active means well fitted inhibition curve with a large enough effect; inconclusive means small, poorly fitted or top-dose-only effect; inactive means no such curve, though single readings can be large or run the other way. Potency means the concentration at half of the fitted maximal effect.

SMILES | HP1b chromo inh | JMJD2A Tudor | L3MBTL1 inh | G9a inh | BAZ2B block
COc1ccc(N2CCN(C(=O)CSc3nc(C)cs3)CC2)cc1 | 9% | -27% | -8% | 45µM* | -7%
C#CCOCCOCCOCCNc1nc(N2CCN(C(=O)Cn3cc(CC(C)O)nn3)CC2)nc(N2CCN(C(=O)[C@H](CCCCN)n3cc(CCC(=O)O)nn3)CC2)n1 (some centres undefined) | 12% | -30% | 0% | 50µM* | -32%
CCCNC(=O)c1ccc(N2CCC3(CC2)CC(c2cccc(Br)c2)=NO3)c([N+](=O)[O-])c1 | 21% | -31% | -13% | 79µM* | ?
COc1cc(NC(=S)NCCO)c(OC)cc1Cl | ? | -5% | 1% | . | -8%
NC(=O)c1ccc(-c2ncc(-c3ccccc3)o2)cc1 | 20% | -15% | -1% | 8%[12.7 µM] | 3%
CC(C)(C)C(=O)OCc1cn(-c2ccc(Cl)cc2)nn1 | 44% | 5% | 7% | ? | 1%
CCCN(CCC)CCNc1c(N2CCN(C(=O)OCC)CC2)c(=O)c1=O | 22% | 0% | . | 79µM* | 8%
CCCN(C(=O)Cn1ncc2c1-c1ccccc1OC2)c1cccc(C)c1 | 24% | -5% | . | -32%[59 µM] | -1%
COc1cccc(/C=C2/C(=O)NN(c3ccc(C)c(C)c3)C2=O)c1 | 8% | -31% | -4% | 45µM* | -27%[57.1 µM]
O=C(NC1CCN(Cc2ccc(Cl)cc2Cl)CC1)c1ccccc1 | 29% | -9% | . | ? | -17%
O=S(=O)(NCCc1ccccc1)c1ccc(Br)cc1 | 64% | 21% | 6% | 27% | 9%
O=[N+]([O-])c1cc(S(=O)(=O)C(F)(F)F)ccc1N1CCN(c2ccccc2)CC1 | ? | ? | ? | 20µM* | 8.9µM*
CCOc1cc(CNc2ccc3c(c2)CCC3)ccc1O | -18% | 79µM* | . | 8.9µM* | -37%
Clc1ccc(OCc2nn3c(-c4ccco4)nnc3s2)c(Cl)c1 | 13% | ? | . | -39%[2.33 µM] | 56µM*
CN1CCC(=O)N(C(CSc2ccc(Br)cc2)Cc2ccccc2)CC1 (centres undefined) | 2% | -29% | . | . | .
Cc1ccc(-c2nn(-c3cccc(F)c3)cc2CN(Cc2nccn2C)C(C)C)o1 | ? | ? | -11% | 10µM* | ?
Cc1cccc(Oc2ccc(NC(=O)C3CC=CCC3C(=O)O)cc2)c1 (centres undefined) | 20% | ? | -9% | 45µM* | ?
Cc1nnsc1C(=O)NNC(=O)c1ccc(C(F)(F)F)cc1 | 18% | -7% | 9% | . | -7%
N=C1/C(=C\c2coc3ccccc3c2=O)C(=O)N=C2SC(c3ccncc3)=NN12 | ? | 56µM* | . | ? | ?
CC(C)(C)c1ccc(-c2nc(C#N)c(NCc3ccncc3)o2)cc1 | -19% | 79µM* | -10% | 20µM* | 79µM*
Cc1ccc(SCCN2CCN(C)CCC2=O)cc1 | 39% | -6% | . | -5%[59 µM] | 6%
Cc1ccccc1OCC(=O)Nc1ccc2nc(SCC(N)=O)sc2c1 | 8% | -17% | . | -27%[59 µM] | -12%
COC(=O)c1ccc(C(=O)N(CCN(C)C)c2nc3c(Cl)cccc3s2)cc1 | 3% | -12% | . | 56µM* | .
CN1/C(=C\C=O)C(C)(C)c2ccccc21 | 11% | -21% | -4% | 4% | .
COc1cc(/C=N/N=C2/SCC(=O)N2c2ccc(O)cc2)ccc1O | -10% | 8.9µM* | . | -17% | -10%
SMILES | HP1b chromo inh | JMJD2A Tudor | L3MBTL1 inh | G9a inh | BAZ2B block
Nc1nc(-c2ccccn2)nc(N)c1Cc1ccccc1F | 42% | ? | 4µM* | 0% | 6.3µM*
Cc1ccc(S(=O)(=O)NCCC(=O)Oc2ccc3ccc(=O)oc3c2)cc1 | 9% | -16% | 2% | 11%[59 µM] | -3%
N#Cc1nc(-c2ccc(OCc3ccccc3)cc2)oc1NCCCn1ccnc1 | 45µM* | 28µM* | ? | ? | 18µM*
O=C(CCCn1c(=S)[nH]c2ccsc2c1=O)NCc1ccco1 | 4% | 56µM* | 2% | ? | ?
CCOC(=O)N1CCc2c(sc3c2c(=O)n(Cc2ccccc2)c(=O)n3Cc2cc(C)ccc2C)C1 | 25% | -17% | . | -34%[59 µM] | -29%
Cc1cc(COc2ccccc2O)on1 | 47% | 2% | . | 71µM* | 6%
COc1ccc(CN2CCCCC2C(=O)Nc2ccc(OC)c(OC)c2)cc1OC (centres undefined) | 16% | -18% | -5% | -9% | -9%

Source: PubChem BioAssay (National Center for Advancing Translational Sciences (NCATS))
